# “And” between values parts separate entries of the source, which are not always exact repeats. Equal values may be shown once. Results filed as inconclusive are left out. A number with no mark means an inactive call. The source made the active and inactive calls. The call rests on the fitted dose curve; in most records, active means well fitted inhibition curve with a large enough effect; inconclusive means small, poorly fitted or top-dose-only effect; inactive means flat fitted curve, though single readings scatter.
# Assay: Drug repurposing screens with cells derived from glioblastoma tumor samples (AID 1345199); further: nearly all actives have a fitted effect of over 40% in size
# Details: GBM patient neurospheres viability, ATP luminescence, 48 h
# Method: CD133+ cells were isolated from GBM patient biopsies and cultured as neurospheres. Neurospheres from four patients were used to screen the NCATS pharmaceutical collection (NPC) library of approved drugs and bioactive compounds. […] The neurospheres were incubated with drugs for 48 hours in 1536-well format, then assayed with an ATP content cell viability assay. […] These hits were cherry picked to confirm activity in the four original GBM lines screened plus three other slower growing GMB lines (unable to yield enough cells for a full primary screen). Variable activities of the confirmed primary hits in the different GBM patient lines were observed. The patient line 206 responded to the greatest number of compounds and line 923 responded to the least amount of active compounds.
# [1] = at 45.9 µM (top of the series), tumour line B
# [2] = at 45.9 µM (top of the series), tumour line D
# [3] = at 46.1 µM (top of the series), tumour line C
# [4] = at 46 µM (top of the series), tumour line A
# [5] = at 91.6 µM (top of the series), tumour line B
# [6] = at 91.6 µM (top of the series), tumour line D
# [7] = at 99.2 µM (top of the series), tumour line C
# On the % scale 0 is the no-effect control and ±100 the full control effect; potency means the concentration at half of the fitted maximal effect.
compound,measurement,setting,value
O=C(Nc1ccc(S(=O)(=O)N2CCOCC2)cc1)c1cc(Cl)ccc1NS(=O)(=O)c1ccc(Cl)s1,"activity, negative = cell killing",[1],-15.3%
same,Potency,tumour line A,6.31 µM (active)
same,Potency,tumour line C,25.9 µM (active)
same,Potency,tumour line D,15.8 µM (active)
OC[C@]1(O)OC[C@@H](O)[C@H](O)[C@@H]1O,"activity, negative = cell killing",[1],6.45%
same,"activity, negative = cell killing",[2],-1.03%
same,"activity, negative = cell killing",[3],12.8%
C[C@@]12CCC[C@H]1[C@@H]1CC[C@H]3C[C@@H](O)CC[C@]3(C)[C@H]1CC2,"activity, negative = cell killing",[1],-21.2%
same,Potency,tumour line A,7.08 µM (active)
CSc1ccc(/C=C2/C(C)=C(CC(=O)O)c3cc(F)ccc32)cc1,"activity, negative = cell killing",[1],-6.37%
same,"activity, negative = cell killing",[2],-11.2%
same,"activity, negative = cell killing",[4],-24%
same,"activity, negative = cell killing",[3],-7.45%
CCO[C@H](Cc1ccc(OCCc2ccc(OS(C)(=O)=O)cc2)cc1)C(=O)O,"activity, negative = cell killing",[1],-8.78%
same,"activity, negative = cell killing",[2],-11.2%
same,"activity, negative = cell killing",[3],-26%
same,Potency,tumour line A,14.1 µM (active)
O=C(O)[C@@H](O)[C@H](O)[C@H](O)[C@@H](O)C(=O)O,"activity, negative = cell killing",[1],-15.2%
same,"activity, negative = cell killing",[2],6.93%
same,"activity, negative = cell killing",[3],-6.4%
OCCc1ccccc1,"activity, negative = cell killing",[1],-16.7%
same,"activity, negative = cell killing",[2],-5.39%
same,"activity, negative = cell killing",[4],-18.5%
same,"activity, negative = cell killing",[3],13.1%
Cc1nc([N+](=O)[O-])cn1-c1ccc([N+](=O)[O-])cc1,"activity, negative = cell killing",[1],-9.26%
same,"activity, negative = cell killing",[2],-5.48%
same,"activity, negative = cell killing",[4],-16.5%
same,"activity, negative = cell killing",[3],4.99%
Cc1ccc(O)cc1,"activity, negative = cell killing",[1],-22.9% and -5.16%
same,"activity, negative = cell killing",[2],-8.77% and -8.54%
same,"activity, negative = cell killing",[4],-10.9%
same,"activity, negative = cell killing",[3],8.95% and -5.08%
Cc1ccccc1C(=O)N1CC/C(=N\OS(=O)(=O)O)c2ccc(Cl)cc21,"activity, negative = cell killing",[1],-4.66%
same,"activity, negative = cell killing",[2],-7.25%
same,"activity, negative = cell killing",[4],-14.2%
same,"activity, negative = cell killing",[3],2.94%
C1=CC2C3C=CC(C3)C2C1 (stereo not drawn),"activity, negative = cell killing","at 91.6 µM (top of the series), tumour line A",-19.8%
same,"activity, negative = cell killing",[5],-14.6%
same,"activity, negative = cell killing",[6],-19.1%
same,"activity, negative = cell killing",[7],15.3%
CCCCC(CC)COC(=O)c1ccccc1C(=O)O (stereo not drawn),"activity, negative = cell killing",[5],-11.6%
same,"activity, negative = cell killing",[6],-15.6%
same,"activity, negative = cell killing",[7],-7.68%

# — PubChem BioAssay (NCATS)
